Compounds with a hit are over-represented: about 1.8% of the library has one in this group of screens.
PrP UTR inh = suppresses PrP 5' UTR mRNA reporter expression. 340,000 tested, 0.35% active. inhibition, % (no concentration beside the values). cell-based PrP 5' UTR mRNA reporter, plate reader; in the data active = inhibition above about 52%
PfHsp40 rescue = rescue of PfHsp40-mediated yeast toxicity; S. cerevisiae expressing PfHsp40, growth rescue, ATP luminescence; growth rescue, % at 12.5 µM; 340,000 tested, 0.68% active; AID 504582; in the data active = growth rescue above about 28%, passing the limit was not always enough; inconclusive = no clear call, values can overlap the other calls;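 note: yeast W303a lacking pdr1 and pdr3 grown in galactose medium; growth measured after three days at 30 °C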
MazF activator = activators of E. coli MazEF toxin-antitoxin RNase; P0AE70; FAM/BHQ RNA-DNA oligo cleavage fluorescence, 5 h; activation, % at 20 µM; 350,000 tested, 0.32% active; AID 504720; in the data active = activation above about 50%
Target sequence (P0AE70 whole entry, looked up): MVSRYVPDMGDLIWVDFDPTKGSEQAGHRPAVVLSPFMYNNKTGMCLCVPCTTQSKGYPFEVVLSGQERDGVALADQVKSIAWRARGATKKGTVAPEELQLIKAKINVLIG
PriA SSB inh = K. pneumoniae PriA-SSBct interaction inhibition | AID 1272365 | 430,000 tested, 0.6% active | AlphaScreen SSBct-PriA binding, biotinylated peptide | inhibition, % at 33 µM; in the data active = inhibition mostly above about 37%, no sharp cut-off; inactive = mostly below about 20%
PrPC TRFRET = inhibitors of human cell surface prion protein PrPC | P04156 | TR-FRET read-out | inhibition, % at 13.8 µM | 370,000 tested, 0.43% active | AID 720596; in the data active = inhibition above about 24%
Hits are given with their value; 0 = inactive; ? = inconclusive; - = no result given; + = active, no number; ! = a repeat was not active.

SMILES	PrP UTR inh	PfHsp40 rescue	MazF activator	PriA SSB inh	PrPC TRFRET
CCC(=O)Nc1c(C#N)c2nc3ccccc3nc2n1-c1ccc(C)cc1	0	0	0	0	0
COc1cc(C2c3cc4c(cc3CC3COC(=O)C32)OCO4)cc(OC)c1OC (centres undefined)	0	0	0	0	0
O=C(Nc1ccc(Br)cn1)c1ccc(Cl)s1	0	0	0	0	0
Cc1c(C(=O)Nc2nc(-c3ccccn3)cs2)oc2ccccc12	0	0	0	68.9	-
Oc1ccc(CNc2ccccn2)c2cccnc12	-	-	-	-	0
COC1=C(Nc2ccc(C)cc2)C(=O)c2ccccc2C1=O	0	0	0	90	0
O=C(NCc1cccnc1)c1ccccc1-c1ccccc1	0	0	0	0	0
CCN(C(=O)[C@@H](C)[C@@H](O)c1ccc(Cl)cc1)c1ccccc1	-	-	-	-	0
COc1ccc(-c2nnc3sc(-c4ccccn4)nn23)cc1	-	-	-	56	-
O=C(CSc1ncnc2ccccc12)Nc1cc(S(=O)(=O)N2CCCCC2)ccc1Cl	0	0	0	0	0
O=[N+]([O-])c1cccnc1SCc1ccccc1	0	0	0	48	0
CN(C)c1ccc(/C=C(/NC(=O)c2ccccc2)C(=O)N2CCCC2)cc1	0	0	59.5	0	0
COc1ccccc1-c1ccc(=O)n(CC(=O)N2CCN(C(c3ccccc3)c3ccccc3)CC2)n1	-	-	-	0	-
CCCCCCCCC(c1nc2ccccc2[nH]1)N1CCN=C1c1cc2ccccc2[nH]1 (centres undefined)	-	-	-	-	0
COCc1cc(=O)[nH]c(/N=C(\N)Nc2cccc(Cl)c2)n1	0	0	0	-	0
CC(=O)c1c(C)[nH]c(C(=O)NC2CCSc3ccccc32)c1C (centres undefined)	0	0	0	45	0
CCOC(=O)c1sc(Nc2nc3cc4c(cc3s2)OCO4)cc1C	0	0	0	0	0
Cc1ccc(N=Nc2c(O)n(CN3CCOCC3)c3ccccc23)cc1	0	0	56.7	0	-
CCOC(=O)C(C)Sc1nc(-c2ccccn2)ncc1OC (centres undefined)	0	0	0	90	0
COc1cc(/C=C2\SC(=S)N(NS(=O)(=O)c3ccc(C)cc3)C2=O)ccc1O	0	303	0	0	0
CCCCn1c(NC(=O)c2ccccc2)c(C#N)c2nc3ccccc3nc21	0	0	0	56	0
O=C(Cc1ccccc1)NCCS(=O)(=O)N1CCN(c2cccc(Cl)c2)CC1	0	0	0	0	0
Nc1c(Cl)cc(Cl)cc1C(=O)OCC(=O)NC1CC1	0	124.4	0	0	0
C=CCn1c(Cc2csc(N)n2)nnc1SCC(=O)Nc1ccccc1C(F)(F)F	0	0	0	74	0
O=c1[nH]nc(Cc2ccc3ccccc3n2)c2ccccc12	0	0	74	0	0
SMILES	PrP UTR inh	PfHsp40 rescue	MazF activator	PriA SSB inh	PrPC TRFRET
CC(C(=O)O)N1c2cccc3cccc(c23)S1(=O)=O (centres undefined)	0	0	0	0	0
CC(C)N(Cc1ccccc1)C(=O)CN1c2cccc3cccc(c23)S1(=O)=O	0	70	0	0	0
O=C(Nc1nc2c(cc3c4c(cccc42)CC3)s1)c1ccccc1[N+](=O)[O-]	-	-	-	0	-
CCn1c(=O)c(C(=O)NNC(=O)c2ccccc2)c(O)c2ccccc21	0	168	0	0	0
C=CCOc1ccccc1CNCc1ccc(F)cc1	0	0	0	0	0
CC1=C(C(=O)Nc2ccccc2)C(c2coc3ccccc3c2=O)C2=C(CCCC2=O)N1 (centres undefined)	0	0	0	0	0
CCOc1ccccc1C1C(C#N)=C(N)SC(N)=C1C#N	0	0	0	0	46.9
CC[C@@]1(C(=O)OC)N[C@H](CN(C)C(=O)Nc2ccc(C)cc2)[C@@H]2C(=O)N(Cc3ccccc3)C(=O)[C@@H]21	0	0	0	0	0
O=C(C1=COCCO1)N1CCN(S(=O)(=O)c2cccc(Br)c2)CC1	0	0	0	0	0
COc1ccc(CNC(=S)NC(C)CCc2ccccc2)cc1 (centres undefined)	0	0	0	0	0
Cc1ccc(C)c(CSc2nnc(-c3cccs3)n2Cc2ccco2)c1	0	0	0	0	0
CCNc1nc(NCC)nc(OCC(=O)O)n1	0	0	0	0	0
Cc1ccc(NS(=O)(=O)c2ccc(NC(=O)c3cccs3)cc2)cc1	0	0	74	0	0
Cc1nc2c(F)c(F)c(C(F)(F)F)c(F)c2[nH]1	0	88	0	0	0
Nc1cnc(-c2ccccc2)nc1Cl	0	0	0	0	0
O=C(NCCc1ccccc1)NCCn1ccnc1-c1ncccn1	-	-	-	96.0	-
COc1cccc(/C=C2/SC(=S)N(CC(=O)NNC(=O)c3ccccc3O)C2=O)c1	0	155	0	0	0
CCCCN(C)S(=O)(=O)c1cc(Br)cc2c1N(C(=O)C1CC1)CC2	0	132	0	0	-
CC(=O)C(C(C)=O)C(NC(=O)c1cccnc1)(C(F)(F)F)C(F)(F)F	0	0	0	0	0
COc1ccc(-c2cn3c(C(=O)Nc4ccc5c(c4)OCCO5)csc3n2)cc1	-	-	-	+	-

From PubChem BioAssay
